USP28 block: blocks human USP28 ubiquitin-rhodamine cleavage. Q96RU2. purified USP28, Ub-rhodamine cleavage fluorescence, 30 min. inhibition, % at 25 µM. 3% of 47,000 active. AID 1645857
USP30 inh: inhibitors of human USP30 deubiquitinase. Q70CQ3. inhibition, % at 25 µM. 5.3% of 47,000 active. AID 1645860. purified USP30, Ub-rhodamine cleavage fluorescence
USP17 inh: blocks human USP17 ubiquitin-rhodamine cleavage; AID 1645855; A8MUK1; 6.5% of 47,000 active; inhibition, % at 50 µM; purified USP17, Ub-rhodamine cleavage fluorescence, 3 h
USP8 inh: blocks human USP8 ubiquitin-rhodamine cleavage. AID 1645853. purified USP8, Ub-rhodamine cleavage fluorescence, 30 min. 4.2% of 47,000 active. inhibition, % at 20 µM. P40818
A number is an active result. Hits are enriched below; roughly 14% of the tested compounds scored in any of these assays. Rule as the data show it: active = inhibition above about 30%; inactive = the rest.

O=C(CSc1nnc(Cc2cc(=O)[nH]c(=O)[nH]2)n1-c1ccccc1)NC1CCCCC1 was read as USP28 block inactive, USP30 inh inactive, USP17 inh inactive and USP8 inh inactive.
Screening O=C(NCCc1c[nH]c2ccccc12)NCc1ccc(Cl)cc1Cl returned USP28 block inactive, USP30 inh 31.8, USP17 inh inactive and USP8 inh inactive.
Screening Cc1noc(C)c1CSc1ncccc1C(=O)Nc1ccnn1C1CCCCC1 returned USP28 block inactive, USP30 inh inactive, USP17 inh inactive and USP8 inh inactive.
CC(C)n1cnc2c(-c3ccccc3)cn(CC(=O)NCc3ccccc3)c2c1=O was read as USP28 block inactive, USP30 inh inactive, USP17 inh 35.7 and USP8 inh inactive.
`COc1ccc(C2CNCCN2C(=O)CCc2cc(Cl)no2)cc1` (stereo not given) gave USP28 block inactive, USP30 inh inactive, USP17 inh inactive and USP8 inh inactive.
`COC(=O)c1nnn(-c2nc(C)c3c(n2)CCCC3)c1C(=O)OC` gave USP28 block inactive, USP30 inh inactive, USP17 inh inactive and USP8 inh inactive.
Screening O=S1(=O)NC(=NCCc2ccc(Cl)cc2)c2ccccc21 returned USP28 block inactive, USP30 inh inactive, USP17 inh 34.7 and USP8 inh inactive.
Cc1ccc(-c2cc(C(=O)Nc3cc(C)ccc3C)[nH]n2)c(O)c1 was read as USP28 block inactive, USP30 inh inactive, USP17 inh 33.7 and USP8 inh inactive.
Screening NC(=O)C1CCN(CCOc2ccc(-c3[nH]ncc3-c3ccc(Cl)cc3)c(O)c2)CC1 returned USP28 block inactive, USP30 inh inactive, USP17 inh inactive and USP8 inh 77.4.
Screening O=C(Nc1ccc(Cc2ccncc2)cc1)c1ccccc1Br returned USP28 block inactive, USP30 inh inactive, USP17 inh inactive and USP8 inh inactive.
For CSc1ccc(CNC(=O)Cn2nc(C)c3c(C)n(-c4ccccc4)nc3c2=O)cc1 the results were USP28 block inactive, USP30 inh inactive, USP17 inh 40.0 and USP8 inh 88.8.
COc1ccc(CNc2nc3c(c(=O)n2C)CN(C(=O)N2CCOCC2)CC3)cc1 was read as USP28 block inactive, USP30 inh inactive, USP17 inh inactive and USP8 inh inactive.
Screening COc1cccc(NC(=O)Cn2c(=O)cc(-c3ccccc3)c3c(C)nn(-c4ccccc4)c32)c1 returned USP28 block inactive, USP30 inh inactive, USP17 inh inactive and USP8 inh inactive.
`COc1ccc(-c2nc(-c3ccccc3)[nH]c2S(=O)(=O)CC(=O)Nc2ccc(F)cc2)cc1` gave USP28 block inactive, USP30 inh inactive, USP17 inh 36 and USP8 inh inactive.
Nc1ccc([N+](=O)[O-])cc1NC(=O)CSc1ccc2ccccc2c1 was read as USP28 block inactive, USP30 inh inactive, USP17 inh inactive and USP8 inh 41.
Cc1cn(C)c(C2CCCN(C(=O)Cc3c[nH]c4ccccc34)C2)n1 (stereo not given) was read as USP28 block inactive, USP30 inh inactive, USP17 inh inactive and USP8 inh inactive.
Cc1c(C(=O)NCc2ccccc2)nnn1-c1cccc2c1CCN(C)C2 was read as USP28 block inactive, USP30 inh inactive, USP17 inh inactive and USP8 inh inactive.
Screening O=C(O)c1c2c(nc3ccccc13)/C(=C/c1ccc(Cl)cc1)CCC2 returned USP28 block inactive, USP30 inh inactive, USP17 inh inactive and USP8 inh inactive.
`CC(CN=C1NS(=O)(=O)c2ccccc21)c1ccccc1` (stereo not given) gave USP28 block inactive, USP30 inh inactive, USP17 inh inactive and USP8 inh inactive.
Screening CCCn1c(=O)[nH]c2c(C(N)=O)nc(-c3ccccn3)nc21 returned USP28 block inactive, USP30 inh inactive, USP17 inh inactive and USP8 inh inactive.
Cc1noc(NS(=O)(=O)c2ccc(NC(=O)COc3ccc(N(C)C(=O)c4ccc(Cl)cc4)cc3)cc2)c1C was read as USP17 inh inactive and USP8 inh inactive.
`Cc1cccc(NC(=O)COc2coc(CN3CCc4ccccc4C3)cc2=O)c1` gave USP28 block inactive, USP30 inh inactive, USP17 inh inactive and USP8 inh 35.
CC(C)n1ncc2c(C(=O)NCCc3cccc(Cl)c3)cc(C3CC3)nc21 was read as USP28 block 37, USP30 inh inactive and USP8 inh inactive.
Screening O=C(NCCc1c[nH]c2ccccc12)C1CCCN(c2ccc(N3CCOCC3)nn2)C1 (stereo not given) returned USP28 block inactive, USP30 inh inactive, USP17 inh inactive and USP8 inh inactive.
COc1ccc2nc(C(=O)NCc3cccc(F)c3)cn2n1 was read as USP28 block inactive, USP30 inh inactive, USP17 inh inactive and USP8 inh inactive.
Screening Nc1nc(/C=C/c2ccc(Cl)cc2)nc(-c2ccccc2O)n1 returned USP28 block inactive, USP30 inh inactive, USP17 inh 36.5 and USP8 inh inactive.
For CC1CC(=O)Nc2cc(S(=O)(=O)Nc3cccc(F)c3)ccc2S1 (stereo not given) the results were USP28 block inactive, USP30 inh 31, USP17 inh inactive and USP8 inh inactive.
COc1cccc(NC(=O)COc2cccc(-n3cnnn3)c2)c1 was read as USP28 block inactive, USP30 inh inactive, USP17 inh inactive and USP8 inh inactive.
`c1cnc(-c2n[nH]c(C3CCN(C4CCNC4)CC3)n2)cn1` (stereo not given) gave USP28 block 51, USP30 inh inactive, USP17 inh 54 and USP8 inh inactive.
Screening O=C(c1cccc2c1OCCO2)N1CCOCC1c1ccn[nH]1 (stereo not given) returned USP28 block inactive, USP30 inh 33, USP17 inh inactive and USP8 inh inactive.
For COc1ccc(-c2cc(-c3nnc(COC(=O)C4COc5ccccc5O4)o3)c3ccccc3n2)cc1OC (stereo not given) the results were USP28 block inactive, USP30 inh inactive, USP17 inh inactive and USP8 inh inactive.
Screening O=C(NCCc1c[nH]c2ccc(F)cc12)C(=O)Nc1cccc2ncccc12 returned USP28 block inactive, USP30 inh inactive, USP17 inh 45 and USP8 inh inactive.
Screening COc1cc(OC)c(NC(=O)Cn2c(=O)n(-c3ccc(CC(=O)NCC4CCCO4)cc3)c(=O)c3ccccc32)cc1Cl (stereo not given) returned USP17 inh inactive and USP8 inh inactive.
Cc1sc(-c2cccnc2)nc1OC(=O)c1ccc(S(C)(=O)=O)cc1Cl was read as USP28 block inactive, USP30 inh inactive, USP17 inh inactive and USP8 inh inactive.
Screening COC(=O)c1cn(CC(=O)NCCOc2ccc(Cl)cc2)c2ccccc12 returned USP28 block inactive, USP30 inh 44.4, USP17 inh inactive and USP8 inh inactive.
Screening COc1ccc(C)cc1NC(=O)c1ccc(N2CCOCC2)nn1 returned USP28 block inactive, USP30 inh 54.4, USP17 inh 51.6 and USP8 inh inactive.
CC1(C)Cc2c(sc3nc(SCC(=O)Nc4ccccc4)nc(N)c23)CO1 was read as USP28 block 31, USP30 inh inactive, USP17 inh inactive and USP8 inh inactive.

Screening results deposited in PubChem BioAssay by Buhrlage Lab, Dana-Farber Cancer Institute and Novartis Institutes for BioMedical Research (Cambridge, Mass).
